Results reported in PubChem BioAssay.
Values without a mark were called inactive. No rule for the calls is given here.

Each compound was assayed against Pantothenate synthetase (Mycobacterium tuberculosis (strain ATCC 25618 / H37Rv)) (UniProt P9WIL5) (assay: Coupled enzyme confirmation of inhibitors against recombinant Mtb PanC (AID 375;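 also: 0% = full reaction with vehicle and 100% = no enzyme background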)). Conditions: coupled enzyme assay; at 10 µM, stronger effect = higher value.
Sequence of Pantothenate synthetase (Mycobacterium tuberculosis (strain ATCC 25618 / H37Rv)) (P9WIL5 whole entry, looked up): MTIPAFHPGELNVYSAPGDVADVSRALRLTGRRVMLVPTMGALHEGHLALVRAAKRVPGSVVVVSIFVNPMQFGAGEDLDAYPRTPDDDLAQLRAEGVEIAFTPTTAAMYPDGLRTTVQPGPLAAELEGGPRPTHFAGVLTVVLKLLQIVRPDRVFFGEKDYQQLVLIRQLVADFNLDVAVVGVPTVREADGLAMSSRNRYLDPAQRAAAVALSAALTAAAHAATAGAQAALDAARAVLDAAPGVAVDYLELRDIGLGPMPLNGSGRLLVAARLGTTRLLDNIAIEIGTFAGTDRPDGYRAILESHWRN

| SMILES | inhibition [%] |
| --- | --- |
| C=CCN1C(=O)C2(c3ccccc31)C1CCCC=C1C(C#N)=C(N)C2(C#N)C#N (stereo not given) | 0 |
| CC1(C)CC(=O)CC(=Nc2ccc(C(=O)O)cc2)C1 | 8 |
| COc1ccc(CCNC(=O)C2(C)CCC(=O)N2Cc2ccc3c(c2)OCO3)cc1OC (stereo not given) | 1 |
| CCN(c1cccc(C)c1)S(=O)(=O)c1ccc2[nH]c(=O)c(=O)[nH]c2c1 | 7 |
| CC[N+](C)(C)c1cccc(O)c1 | 0 |
| CCOC(=O)N1CCN(C(=O)C2CC(=O)N(Cc3ccc(OC)cc3)C2)CC1 (stereo not given) | 3 |
| CCN(CC)C(=O)C1=C(C)NC(=O)NC1c1c(F)cccc1Cl (stereo not given) | 0 |
| CC(C)CCNC(=O)NC(=O)CN1C(=O)NC2(CCCCC2)C1=O | 2 |
| Cc1nn(C)cc1/C=N/O | 0 |
| c1ccc2c(-c3nc(-c4ccncc4)no3)cccc2c1 | 0 |
| CCOC(=O)c1sc(Nc2nc3c(OC)cccc3s2)nc1C | 1 |
| Cc1nc2sc(C(c3cccs3)N3CC(C)CC(C)C3)c(O)n2n1 (stereo not given) | 0 |
| COc1cccc(N2CCN(Cc3cccnc3)CC2)c1 | 3 |
| COc1cc(C)nc(OCCNC(=O)COc2ccc(Cl)cc2C)n1 | 5 |
| O=C(c1ccc(S(=O)(=O)N2CCOCC2)cc1)N1CCc2ccccc2C1 | 0 |
| COc1cc2c(cc1OC)CN(C(=O)COc1ccc(C#N)cc1)CC2 | 0 |
| Cc1sc2nc(SCc3nc4ccccc4[nH]3)n(Cc3ccco3)c(=O)c2c1C | 2 |
| CCn1ncc(C2=NOC(C(=O)N3CCC(C(N)=O)CC3)C2)c1C (stereo not given) | 0 |
| O=S(=O)(c1ccc(Br)s1)N1CCN(c2ccccc2)CC1 | 0 |
| N#CC1(c2ccccc2)CCC(=NO)CC1 (stereo not given) | 0 |

| SMILES | inhibition [%] |
| --- | --- |
| O=C(Nc1ccccc1Cl)c1c(F)c(F)c(F)c(F)c1F | 6 |
| CCC(C)(C(=O)NC1CCCCC1)N(CC1CCCO1)C(=O)c1ccccn1 (stereo not given) | 0 |
| O=c1oc2ccccc2n1CCn1c2ccccc2c2nc3ccccc3nc21 | 0 |
| COc1ccccc1C(=O)Nc1c2c(nn1-c1cccc(C)c1C)CS(=O)(=O)C2 | 7 |
| Cc1cc(-c2ccccc2)c2c3c(cn2n1)c(=O)n(C)c(=O)n3C | 0 |
| CC(=O)Nc1ccccc1OCc1nnc(-c2cccs2)o1 | 0 |
| CCOc1ccc(-c2nnn(CC(=O)N3CCN(c4ccc(F)cc4)CC3)n2)cc1OCC | 0 |
| Oc1cc(NCc2cccnc2)ccc1-c1nc2ccccc2o1 | 0 |
| Cc1csc2ncc(C(=O)Nc3ccccc3Cl)c(=O)n12 | 3 |
| CN(C)S(=O)(=O)c1cccc(C(=O)Nc2cccnc2)c1 | 0 |
| CCCCNC(=O)C(C#N)c1nc2ccccc2nc1N1CCCC1 (stereo not given) | 0 |
| CC(NC(=O)c1cc2c(=O)n(C)c3ccccc3c2n1C)c1ccc2c(c1)OCCO2 (stereo not given) | 3 |
| CCC(C)(C(=O)NC1CCCC1)N(Cc1cccs1)C(=O)Cc1cccs1 (stereo not given) | 0 |
| CCCCn1cnc2c(cnn2-c2ccc(Cl)cc2)c1=O | 6 |
| O=C(c1ccc(Br)o1)N1CCN(c2ccc3nnc(-c4ccccc4)n3n2)CC1 | 1 |
| CCOC(=O)N1CCC(NC(=O)CS(=O)(=O)Cc2nc(-c3ccccc3C)oc2C)CC1 | 3 |
| CC(NC(=O)NC12CC3CC(CC(C3)C1)C2)C1CCCO1 (stereo not given) | 5 |
| CCC(=O)N1CCc2cc(S(=O)(=O)CCC(=O)Nc3ccc(C)c(F)c3)ccc21 | 0 |
| COC(=O)c1c(C(=O)OC)n(CCCN)c2ccc(C)cc12 | 9 |
| Cc1cc(C2C(C#N)=C(N)SC(N)=C2C#N)c(C)s1 | 0 |
